Structures are written as SMILES.

Assay [1] deals with H1975. As to the kind of experiment: area under confluence curve of compound monotherapy; compare to DMSO control AUC of the same experiment (AUC (confluence x time, arbitrary)). The method, boiled down: (§1)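 Test compound alone was added at one dose (1 uM, or the highest with <50% parental inhibition) to adenocarcinoma lines seeded the previous day at 20,000–30,000 cells/well in 48-well plates with RPMI 1640 and 10% FBS at 37 °C and 5% CO2. The drug was refreshed with PBS washes every 3–4 days, and cultures were left drug-free from the DTP stage (10–21 days) while IncuCyte tracked confluence until wells given only an EGFR inhibitor regrew. Area under the confluence curve was obtained in Prism, as a median of triplicates where run, and compared against vehicle from the same experiment.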

The test system of assay [2] is HCC2279. The assay is described as above. The method, boiled down: as §1
Assay [3] relates to HCC2935. The description is as above. An outline of the steps:
as §1

Assay [4] has as its system HCC4006. Described as above. The method, boiled down: as §1
The subject of assay [5] is HCC827. The description is as above. An outline of the steps:
as §1

For assay [6], the system named is II-18. The description is as above. The method, boiled down: as §1
In assay [7] the test system is H1975. Put plainly: area under confluence curve of osimertinib + compound combination regimen (DTP regrowth); compare to osimertinib-only DTP control AUC of the same experiment (AUC (confluence x time, arbitrary)). The method, boiled down: (§2)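 The area under the IncuCyte confluence–time curve, calculated in Prism and taken as the median of triplicates where available, is the value reported. It was measured in EGFR-mutant NSCLC lines that received the EGFR inhibitor either alone, followed by a test compound, or together with a fixed-dose test compound until the persister stage (10–21 days) and then drug-free medium. Medium was refreshed every 3–4 days until the inhibitor-only wells were confluent again.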

The test system of assay [8] is HCC2279. The description is as above. The method, boiled down: as §2
For assay [9], the system named is HCC2935. The description is as above. The method, boiled down: as §2
Assay [10] has as its system HCC4006. The assay is described as above. An outline of the steps:
as §2

Assay [11] concerns HCC827. The assay is described as above. The method, boiled down:
as §2

Assay [12] concerns II-18. The description is as above. The method, boiled down:
as §2

Where [13] appears, read: 1000 nM, DMSO control AUC in same experiment: 15857.
The mark [14] stands for this setting: 1000 nM, DMSO control AUC in same experiment: 14404.
The mark [15] stands for this setting: 1000 nM, DMSO control AUC in same experiment: 19215.
Setting [16] is: 1000 nM, DMSO control AUC in same experiment: 18415.
Setting [17] is: 1000 nM, DMSO control AUC in same experiment: 21320.
[18] abbreviates: 1000 nM, DMSO control AUC in same experiment: 11834.

Turning to `C[C@@H](Oc1cc(-c2cnn(C3CCNCC3)c2)cnc1N)c1c(Cl)ccc(F)c1Cl` [Crizotinib], the “area under confluence curve” value in the assay on H1975 [1] (setting [13]) came out at 9870; in the assay on HCC2279 [2] (setting [14]), 13900; with HCC2935 [3] (setting [15]), 19300; in the assay on HCC4006 [4] (setting [16]) it was 16500; in the assay on HCC827 [5] (setting [17]), 19500; with II-18 [6] (setting [18]), 6690.
On to `Cc1nc(N2CCC3(CC2)CO[C@@H](C)[C@H]3N)c(CO)nc1-c1cccc(Cl)c1Cl`, for which the “area under confluence curve” value in the assay with H1975 [1] (setting [13]) was 17200; in the assay on HCC2279 [2] (setting [14]), 12100; in the assay with HCC2935 [3] (setting [15]) it was 19100; with HCC4006 [4] (setting [16]) it was 19200; in the assay on HCC827 [5] (setting [17]), 14900; in the assay with II-18 [6] (setting [18]), 3600.
With `COc1cc(CCc2cc(NC(=O)c3ccc(N4CC(C)NC(C)C4)cc3)n[nH]2)cc(OC)c1` (stereo not drawn) + C=CC(=O)Nc1cc(Nc2nccc(-c3cn(C)c4ccccc34)n2)c(OC)cc1N(C)CCN(C)C [osimertinib], the “area under confluence curve” value in the assay with H1975 [7] (test compound dose 1000 nM, dosing schedule: sequential, osimertinib-only DTP control AUC in same experiment: 12533, DMSO control AUC in same experiment: 14522) worked out at 3690; in the assay with H1975 [7] (test compound dose 1000 nM, dosing schedule: upfront, osimertinib-only DTP control AUC in same experiment: 18969, DMSO control AUC in same experiment: 14522), 17800; in the assay on HCC2279 [8] (test compound dose 1000 nM, dosing schedule: sequential, osimertinib-only DTP control AUC in same experiment: 20224, DMSO control AUC in same experiment: 29252), 10100; in the assay on HCC2279 [8] (test compound dose 1000 nM, dosing schedule: upfront, osimertinib-only DTP control AUC in same experiment: 43517, DMSO control AUC in same experiment: 29252), 18500; in the assay on HCC2935 [9] (test compound dose 1000 nM, dosing schedule: sequential, osimertinib-only DTP control AUC in same experiment: 9121, DMSO control AUC in same experiment: 11459) it was 9140; in the assay with HCC2935 [9] (test compound dose 1000 nM, dosing schedule: upfront, osimertinib-only DTP control AUC in same experiment: 12748, DMSO control AUC in same experiment: 11459) it was 11800. Further, the “area under confluence curve” value with HCC4006 [10] (test compound dose 1000 nM, dosing schedule: sequential, osimertinib-only DTP control AUC in same experiment: 22375, DMSO control AUC in same experiment: 16794) stood at 14900; in the assay with HCC4006 [10] (test compound dose 1000 nM, dosing schedule: upfront, osimertinib-only DTP control AUC in same experiment: 24440, DMSO control AUC in same experiment: 16794), 8920; in the assay on HCC827 [11] (test compound dose 1000 nM, dosing schedule: sequential, osimertinib-only DTP control AUC in same experiment: 5666, DMSO control AUC in same experiment: 43928), 3350; in the assay with HCC827 [11] (test compound dose 1000 nM, dosing schedule: upfront, osimertinib-only DTP control AUC in same experiment: 19044, DMSO control AUC in same experiment: 43928), 7760; in the assay on II-18 [12] (test compound dose 1000 nM, dosing schedule: sequential, osimertinib-only DTP control AUC in same experiment: 7374, DMSO control AUC in same experiment: 23373), 2610; in the assay with II-18 [12] (test compound dose 1000 nM, dosing schedule: upfront, osimertinib-only DTP control AUC in same experiment: 15065, DMSO control AUC in same experiment: 23373), 11500.
As for `COc1cc(CCc2cc(NC(=O)c3ccc(N4CC(C)NC(C)C4)cc3)n[nH]2)cc(OC)c1` (stereo not drawn), the “area under confluence curve” value with H1975 [1] (1000 nM, DMSO control AUC in same experiment: 14522) is 17400; in the assay with HCC2279 [2] (1000 nM, DMSO control AUC in same experiment: 29252) it was 28700; in the assay on HCC2935 [3] (1000 nM, DMSO control AUC in same experiment: 11459) it was 11000; with HCC4006 [4] (1000 nM, DMSO control AUC in same experiment: 16794), 15300; in the assay on HCC827 [5] (1000 nM, DMSO control AUC in same experiment: 43928) it was 46400; in the assay with II-18 [6] (1000 nM, DMSO control AUC in same experiment: 23373), 19700.
In the case of `C[C@@]1(C(=O)Nc2ccc(F)nc2)CCCN1c1nc(Nc2cc(C3CC3)n[nH]2)c2cccn2n1` + C=CC(=O)Nc1cc(Nc2nccc(-c3cn(C)c4ccccc34)n2)c(OC)cc1N(C)CCN(C)C [osimertinib], the “area under confluence curve” value in the assay with H1975 [7] (test compound dose 100 nM, dosing schedule: sequential, osimertinib-only DTP control AUC in same experiment: 22617, DMSO control AUC in same experiment: 16540) was 13500; with H1975 [7] (test compound dose 100 nM, dosing schedule: upfront, osimertinib-only DTP control AUC in same experiment: 28291, DMSO control AUC in same experiment: 16540), 12500; in the assay with HCC2279 [8] (test compound dose 100 nM, dosing schedule: sequential, osimertinib-only DTP control AUC in same experiment: 26096, DMSO control AUC in same experiment: 14404), 24200; in the assay on HCC2279 [8] (test compound dose 100 nM, dosing schedule: upfront, osimertinib-only DTP control AUC in same experiment: 33120, DMSO control AUC in same experiment: 14404) it was 34700; in the assay on HCC2935 [9] (test compound dose 100 nM, dosing schedule: sequential, osimertinib-only DTP control AUC in same experiment: 22314, DMSO control AUC in same experiment: 19215) it was 22300; in the assay on HCC2935 [9] (test compound dose 100 nM, dosing schedule: upfront, osimertinib-only DTP control AUC in same experiment: 29846, DMSO control AUC in same experiment: 19215) it was 22200. Further, the “area under confluence curve” value in the assay with HCC4006 [10] (test compound dose 100 nM, dosing schedule: sequential, osimertinib-only DTP control AUC in same experiment: 12791, DMSO control AUC in same experiment: 18415) was 11000; with HCC4006 [10] (test compound dose 100 nM, dosing schedule: upfront, osimertinib-only DTP control AUC in same experiment: 17269, DMSO control AUC in same experiment: 18415) it was 9040; in the assay on HCC827 [11] (test compound dose 100 nM, dosing schedule: sequential, osimertinib-only DTP control AUC in same experiment: 15330, DMSO control AUC in same experiment: 21320) it was 12600; in the assay with HCC827 [11] (test compound dose 100 nM, dosing schedule: upfront, osimertinib-only DTP control AUC in same experiment: 20798, DMSO control AUC in same experiment: 21320), 23300; in the assay with II-18 [12] (test compound dose 100 nM, dosing schedule: sequential, osimertinib-only DTP control AUC in same experiment: 8624, DMSO control AUC in same experiment: 11834) it was 533; with II-18 [12] (test compound dose 100 nM, dosing schedule: upfront, osimertinib-only DTP control AUC in same experiment: 10856, DMSO control AUC in same experiment: 11834), 1400.
For the compound `COC(=O)c1ccc([C@H]2c3[nH]c4ccccc4c3C[C@H](C(=O)OC)N2C(=O)CCl)cc1`, the “area under confluence curve” value with H1975 [1] (100 nM, DMSO control AUC in same experiment: 26010) is 25200; with HCC2279 [2] (100 nM, DMSO control AUC in same experiment: 9426), 9000; in the assay on HCC2935 [3] (100 nM, DMSO control AUC in same experiment: 11459), 11700; in the assay on HCC4006 [4] (100 nM, DMSO control AUC in same experiment: 16638), 16200; in the assay on HCC827 [5] (100 nM, DMSO control AUC in same experiment: 35394), 29100; in the assay on II-18 [6] (100 nM, DMSO control AUC in same experiment: 13556), 7620.

(Values after the supplement of paper PMC9794691.)
